In PubChem BioAssay AID1159580 (chemical genetic matrix, 2015):
Screen size: about 5,500 compounds; about 2,000 (36%) were called active. Another 18% or so got no clear call; they are omitted. No stated cut-off is given here; in the data, active means normalized growth mostly below about 0.91 (no sharp cut-off); inconclusive means no clear call, values can overlap the other calls; inactive means mostly above about 0.92. The list shows a part of the results.

Test: chemical genetic growth profiling, strain panel (AID 1159580);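 further: tested at 20 µM; growth read once vehicle control cultures reached saturation at 30 °C; 1 = growth at the plate median or of vehicle wells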
Settings: S. cerevisiae deletion strains, growth OD

Measured: normalized growth

CCC(=O)c1ccc2c(c1)N(CCCN(C)C)c1ccccc1S2
inactive: locus YAL040C, strain CLN3, stronger effect = lower value 0.997 | locus YCL061C, strain MRC1 (second series), stronger effect = lower value 1 | locus YDR150W, strain NUM1, stronger effect = lower value 1.01 | locus YDR363W, strain ESC2, stronger effect = lower value 1.02 | locus YER002W, strain NOP16, stronger effect = lower value 1.01 | locus YGR229C, strain SMI1, stronger effect = lower value 0.986 | locus YJR075W, strain HOC1, stronger effect = lower value 0.985 | locus YNL153C, strain GIM3, stronger effect = lower value 1.16 | locus YNL175C, strain NOP13, stronger effect = lower value 1.02 | locus YNL197C, strain WHI3, stronger effect = lower value 1.05 | locus YNL224C, strain SQS1, stronger effect = lower value 1.07 | locus YNL322C, strain KRE1, stronger effect = lower value 0.971 | locus YOR083W, strain WHI5 (second series), stronger effect = lower value 1 | locus YPL055C, strain LGE1, stronger effect = lower value 0.988
